From PubChem BioAssay (NCI)
Compounds without any hit were thinned out: in the full panel of roughly 83,000, 20% have a hit.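 Percent growth is the endpoint: 0 to 100 indicates growth inhibition (40 means 60% inhibition), 0 means no net growth, and negative values indicate cell death.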 Calls of active or inactive are those of the source. Rule for the calls: active = growth percent below 10; inactive = the rest.

Tests used:
Assay in all cases: NCI-60 one-dose screen, 48 h (100 = growth as untreated, 0 = no growth, -100 = all killed)
Settings in all cases: 10 µM unless noted
[1] = system: HCT-15 colon
[2] = system: HT29 colon
[3] = system: SNB-75 CNS
[4] = system: SNB-19 CNS
[5] = system: U251 CNS
[6] = system: PC-3 prostate
[7] = system: SK-MEL-5 melanoma
[8] = system: UACC-62 melanoma
[9] = system: LOX IMVI melanoma
[10] = system: SK-MEL-28 melanoma

Measured: growth

CCOC(=O)C1=C(C(F)(F)F)NC(=O)NC1CN1C(=O)c2ccccc2C1=O (stereo not given)
inactive: [1] 123% | [2] 113% | [3] 98.4% | [4] 111% | [5] 107% | [6] 92% | [7] 111% | [8] 92.9% | [9] 111% | [10] 113%

CCN(CC)CCCC(C)Nc1c(C)cnc2cc(Cl)c(C)cc12 (stereo not given)
inactive: [1] 86.8% | [2] 40% | [3] 95.5% | [4] 99.9% | [5] 84.7% | [6] 87.8% | [7] 90.2% | [8] 109% | [9] 81.2% | [10] 85.4%

O=C1C(=O)c2ccccc2C(O)=C1CCCc1ccc(Oc2ccccc2)cc1
inactive: [1] 74.1% | [2] 113% | [3] 71.2% | [4] 62% | [5] 36.1% | [6] 37.5% | [7] 55.1% | [8] 36.5% | [9] 38.9% | [10] 74.8%

O=C1C=C(OCC=C(C(F)(F)F)C(F)(F)F)c2ccccc2C1=O
active: [2] 6.37% | [6] -19% | [9] -62.4% | [10] -17.5%
inactive: [1] 11% | [3] 66.6% | [4] 61% | [5] 39.7% | [7] 33.5% | [8] 63.7%

CC1(C)CC(=O)C2=C(C1)Oc1nc(N)c(C#N)c(N)c1C2c1ccc(F)cc1 (stereo not given)
inactive: [1] 123% | [2] 99.6% | [3] 101% | [4] 113% | [5] 107% | [6] 113% | [7] 91.6% | [8] 85.6% | [9] 96.6% | [10] 110%

COc1cc2oc(-c3ccc(NC(=O)c4ccccc4)cc3)cc(=O)c2c(OC)c1OC
inactive: [1] 79.2% | [2] 84.3% | [3] 81% | [4] 75% | [5] 90.5% | [6] 71.7% | [7] 85.7% | [8] 85.4% | [9] 92.5% | [10] 93.3%

N=C(N)N=Nc1ccc(NN=C(N)N)c2ccccc12
inactive: [1] 110% | [2] 99.3% | [3] 73.1% | [4] 51.7% | [5] 35.5% | [6] 87.8% | [7] 138% | [8] 102% | [9] 103% | [10] 113%

COc1ccc(CNCCCN2C(=O)c3ccc4c5c(ccc(c35)C2=O)C(=O)N(CCCNCc2ccc(OC)c(OC)c2OC)C4=O)c(OC)c1OC
active: [1] -63.7% | [2] -76.4% | [3] -96.8% | [4] -79.5% | [5] -94.2% | [6] -71.9% | [7] -97.9% | [8] -78.4% | [9] -84.7% | [10] -92.9%

COc1cc(-c2nn(-c3ccc(NC(=O)c4ccc(Cl)c(C(F)(F)F)c4)cc3)cc2-c2ccncc2)ccc1Cl
active: [1] -44.1% | [2] -75.5% | [3] -7.6% | [6] 2.37% | [7] -93.3% | [8] -0.867%
inactive: [4] 32.9% | [5] 22.2% | [9] 21.6% | [10] 35.7%

CCN(CC)CCCNc1c2ccc(Cl)cc2nc2ccc(OC)cc12
active: [1] 1.74% | [2] -15.4% | [3] -44.9% | [5] -14.9% | [6] -34.6% | [7] -96.3% | [9] -43.1% | [10] -72.3%
inactive: [4] 10.2% | [8] 50.3%

CC(C)CCCCCOC(=O)c1ccccc1SSc1ccccc1C(=O)OCCCCCC(C)C
inactive: [1] 104% | [2] 122% | [3] 87.2% | [4] 103% | [5] 110% | [6] 88.6% | [7] 96.2% | [8] 96.2% | [9] 100% | [10] 114%

O=C(CN1C(=O)NC(c2ccccc2)(c2ccccc2)C1=O)c1ccc(N2CCCC2)cc1
inactive: [1] 64.7% | [2] 65.3% | [3] 77.8% | [4] 90.7% | [5] 76.6% | [6] 71.8% | [7] 70.8% | [8] 89.5% | [9] 74.2% | [10] 73.9%

CN1C(=O)C(=Cc2coc3ccc(Br)cc3c2=O)C(=O)N(C)C1=O
inactive: [1] 105% | [2] 108% | [3] 105% | [4] 105% | [5] 104% | [6] 89.3% | [7] 93.8% | [8] 83.4% | [9] 101% | [10] 103%

CC(=O)OCC(=O)[C@@]1(O)[C@H](C)C[C@H]2[C@@H]3C=C(C)C4=Cc5c(cnn5-c5ccc(F)cc5)C[C@]4(C)[C@H]3[C@@H](O)C[C@@]21C
inactive: [4] 25.9% | [6] 12% | [10] 34.5%
active: [1] -11.1% | [2] -43.4% | [3] 6.75% | [5] 9.65% | [7] -47.3% | [8] -9.5% | [9] 1.77%

Nc1ccc(S(=O)(=O)Nc2cc(F)cc(F)c2)cc1
inactive: [1] 105% | [2] 102% | [3] 92.8% | [4] 104% | [5] 98.1% | [6] 109% | [7] 106% | [8] 88.3% | [9] 91.5% | [10] 120%

Clc1ccc(I)c2ccccc12
inactive: [1] 96.4% | [2] 111% | [3] 96.5% | [4] 110% | [5] 96.3% | [6] 102% | [7] 109% | [8] 111% | [9] 59.4% | [10] 114%

CCCCN(CCCC)CCCNc1c2c(nc3ccc(Cl)cc13)CCCC2
inactive: [1] 74.2% | [2] 45.7% | [3] 88.4% | [4] 102% | [5] 101% | [6] 95.5% | [7] 106% | [8] 108% | [9] 90.4% | [10] 108%

O=C1C(Cl)=C(SC2=NCCN2)C(=O)c2ccccc21
active: [7] -29.6%
inactive: [1] 83.3% | [2] 102% | [3] 153% | [4] 92.3% | [5] 63.9% | [6] 64.5% | [8] 74.3% | [9] 18% | [10] 78.9%

Ic1ccc(SSc2ccc(I)cc2)cc1
inactive: [1] 99.5% | [2] 95.3% | [3] 88.4% | [4] 94.6% | [5] 67.8% | [6] 58.5% | [7] 90.8% | [8] 97.8% | [10] 108%
active: [9] 0.697%

CC1(c2ccc(Br)cc2)NC(=O)NC1=O (stereo not given)
inactive: [1] 106% | [2] 106% | [3] 99.3% | [4] 105% | [5] 97.2% | [6] 103% | [7] 104% | [8] 101% | [9] 100% | [10] 112%

CCOc1ccc(/C=N/NC(=O)c2cccc3ccccc23)cc1OCC
inactive: [1] 97.2% | [2] 103% | [3] 106% | [4] 110% | [5] 100% | [6] 90.1% | [7] 92.1% | [8] 93.4% | [9] 92.7% | [10] 103%

COC(=O)c1ccc2[nH]c(O)c(C(=Nc3ccc(N(C)C(=O)CN4CCN(C)CC4)cc3)c3ccc(CCO)cc3)c2c1
inactive: [1] 82.1% | [2] 43.8% | [3] 18.1% | [4] 31.4% | [5] 31.3% | [6] 56.4% | [7] 50% | [8] 73.7% | [9] 37.5% | [10] 38.3%

CCCCn1c(Cc2ccc(OC)cc2)nc2cc(OC)c(OC)cc2c1=O
inactive: [1] 93.4% | [2] 101% | [3] 87.5% | [4] 84.7% | [5] 87.8% | [6] 91.8% | [7] 36.6% | [8] 59.6% | [9] 90.2% | [10] 90.6%

Cc1c(C(N)=O)sc2c1c(=O)n(Cc1ccccc1)c1nnc(S(C)(=O)=O)n21
inactive: [1] 96.1% | [2] 88.2% | [3] 94.4% | [4] 93.2% | [5] 98.7% | [6] 47.8% | [7] 74.8% | [8] 78.1% | [9] 81.2% | [10] 96.2%

c1cc[c]([Bi]([c]2ccccc2)[c]2ccccc2)cc1
inactive: [1] 103% | [2] 112% | [3] 76.9% | [4] 102% | [5] 99.6% | [6] 85.2% | [7] 97.8% | [8] 94.6% | [9] 98.6% | [10] 102%

CC(=O)N1CCN(CCNC(=O)n2cc(-c3ccncc3)c(-c3ccc(O)c(Cl)c3)n2)CC1
inactive: [1] 118% | [2] 103% | [3] 81.4% | [4] 120% | [5] 110% | [6] 171% | [7] 107% | [8] 91.3% | [9] 109% | [10] 85.5%

Cc1ccc(C(C)C)c(OCc2ccc(C(=O)N/N=C/c3cccc(O)c3O)cc2)c1
active: [9] -12.3%
inactive: [1] 13.4% | [2] 39.6% | [3] 44.7% | [4] 45.6% | [5] 28.3% | [6] 39.4% | [7] 38.6% | [8] 30.8% | [10] 42.8%

COc1cc(NC(C)CCCN)c2nc(C)ccc2c1OC (stereo not given)
inactive: [1] 106% | [2] 93.2% | [3] 98.7% | [4] 107% | [5] 94.7% | [6] 85.9% | [7] 101% | [8] 108% | [9] 106% | [10] 101%
